Laboratory results: PubChem BioAssay (NCI)
Compounds without any hit were thinned out: in the full panel of roughly 83,000, 20% have a hit.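 For each line, cells grew in 96-well plates with the test compound present at a single concentration for 48 hours.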 A number with no mark means an inactive call. The source made the active and inactive calls. Rule for the calls: active = growth percent below 10; inactive = the rest.

Key:
Test in all cases: NCI-60 one-dose screen, 48 h (100 = growth as untreated, 0 = no growth, -100 = all killed)
Conditions in all cases: 10 µM unless noted
[1] = test system: SR leukemia
[2] = test system: RPMI-8226 leukemia
[3] = test system: OVCAR-8 ovarian
[4] = test system: OVCAR-5 ovarian
[5] = test system: OVCAR-4 ovarian
[6] = test system: SK-OV-3 ovarian
[7] = test system: IGROV1 ovarian
[8] = test system: OVCAR-3 ovarian
[9] = test system: HS 578T breast
[10] = test system: NCI/ADR-RES ovarian

Row | SMILES | growth [1] | growth [2] | growth [3] | growth [4] | growth [5] | growth [6] | growth [7] | growth [8] | growth [9] | growth [10]
1 | COc1cc2c(cc1OCCCN1CCN(CCCOc3cc4c(cc3OC)C(=O)N3CCC[C@H]3C=N4)CC1)C=CC(C)(C)O2 | -58.3% (active) | -8.49% (active) | -56.7% (active) | -80.7% (active) | -71.2% (active) | -83.9% (active) | -89.1% (active) | -75.6% (active) | -77.9% (active) | 32.6%
2 | CCN(CC)CC(O)COc1c(Br)c(Br)c(Br)c2c1OC(C)(C)C2 (stereo not given) | 16.7% | 85.5% | 126% | 93.2% | 82.9% | 97.9% | 607% | 14% | -69.4% (active) | 85%
3 | c1ccc2cc(C[n+]3ccn(CCCCCCCCCCn4cc[n+](Cc5ccc6ccccc6c5)c4)c3)ccc2c1 | -45.2% (active) | 9.87% (active) | 11.1% | 12.8% | 12.5% | -17.1% (active) | -26.1% (active) | 4.99% (active) | -1.11% (active) | 99.5%
4 | COC(=O)C1Cc2ccccc2CN1C(=O)c1ccc2c(c1)Cc1ccccc1-2 (stereo not given) | 57.2% [50 µM] | 18.1% [50 µM] | 32.4% [50 µM] | 62.4% [50 µM] | 20.2% [50 µM] | 86% [50 µM] | 42.8% [50 µM] | 47% [50 µM] | 70.4% [50 µM] | 25.6% [50 µM]
5 | COc1ccc(/C=C(\C#N)n2nnc3cc(F)c(F)cc32)cc1 | 12.9% | 70.5% | 70.1% | 56.3% | 74% | 69.6% | 39.7% | 21.5% | 92.1% | 19.6%
6 | CCCC/C(CC)=N\NS(=O)(=O)c1ccc([N+](=O)[O-])cc1 | 97.5% | 101% | 100% | 94.6% | 100% | 95.9% | 105% | 107% | 103% | 104%
7 | Cc1ccc(Nc2cc(N)nc(N)n2)cc1Cl | 108% | 81.6% | 94.5% | 94.6% | 90.3% | 93.8% | 91% | 96.7% | 98.3% | 97%
8 | CCCCCOC(=O)c1c(C)[nH]c(/C=C2\N=C(c3ccc[nH]3)C=C2OC)c1C | -30% (active) | -43.6% (active) | 7.42% (active) | -47.1% (active) | -7.23% (active) | 8.75% (active) | -14.1% (active) | -52.4% (active) | -23.5% (active) | 5.69% (active)
9 | COc1ccc2c(c1)CC[C@H](O)/C2=C/c1cc(OC)c(OC)c(OC)c1 | -5.45% (active) | 34.3% | 16.1% | 61% | 41.1% | 13.9% | 27.8% | -18.3% (active) | 33.3% | 6.93% (active)
10 | CCOC(=O)n1ccn(C)c1=S | 94.2% | 103% | 105% | 102% | 110% | 85.3% | 110% | 106% | 132% | 107%
11 | CCN(CC)CCn1c2ccc(OC)cc2c2sc3cc(OC)ccc3c(=O)c21 | 1.43% (active) | 11.8% | 30% | 37.1% | 37.7% | 56.5% | 14.5% | 31.5% | 46.1% | 23%
12 | CCN1CCN(C(=O)[C@]23CCC(C)(C)C[C@@H]2C2=CC[C@@H]4[C@@]5(C)CCC(=O)C(C)(C)[C@@H]5CC[C@@]4(C)[C@]2(C)CC3)CC1 | 12.2% | 9.86% (active) | 63% | 72.2% | 50.7% | 70.1% | 65% | 56.4% | 40.7% | 39.7%
13 | COc1ccc(CN2c3ccccc3Sc3ccccc32)cc1F | 16.9% | 21.2% | 23.7% | 43.1% | 49.2% | 16.8% | 35.5% | -5.46% (active) | 16.9% | 2.82% (active)
14 | Cc1ccccc1/C=C/C(=O)c1cccc(OCCCCOc2cccc(C(=O)/C=C/c3ccccc3C)c2)c1 | 74.4% | -6.51% (active) | 97.6% | 103% | 87.1% | 107% | 96.6% | 104% | 106% | 99.1%
15 | O=C1c2c(c3c4ccccc4[nH]c3c3ccc4ccccc4c23)C(=O)N1CCN1CCNCC1 | -13.3% (active) | -35% (active) | 34.5% | 99.5% | 12.9% | 107% | 58.1% | -47.5% (active) | 94.7% | 25.9%
16 | NC(=O)c1cccc(-n2ccc3cc(NC(=O)c4ccc(N5CCOCC5)c(C(F)(F)F)c4)ccc32)n1 | 26.5% | 12.2% | 31.9% | 70.1% | 47% | 43.3% | 74.8% | 48.7% | 14% | 66.1%
17 | O=C(OC(CO)C(=O)NC12CC3CC(CC(C3)C1)C2)c1ccc(Cl)cc1 (stereo not given) | 84.7% | 98% | 100% | 96.3% | 101% | 107% | 109% | 115% | 99.5% | 107%
18 | Nc1cnc(C(=O)NNc2nc3cc(F)ccc3n3cccc23)cn1 | 25.5% | 52.6% | 27.6% | 56.6% | 31.3% | 37.9% | 26% | 20.9% | 80.4% | 16.2%
19 | CCN1C(=S)N(c2ccccc2)C2C1NN=c1s/c(=C3\C(=O)N(C(C)C)c4ccccc43)c(=O)n12 (stereo not given) | 46.2% | 97.4% | 54.1% | 93.9% | 1.68% (active) | 104% | 71% | 84.2% | 54.8% | 64.1%
20 | Nc1ncnc2c1C(c1ccccc1)c1ccc3ccccc3c1O2 (stereo not given) | 55.1% | 80.8% | 79.6% | 99% | 86.5% | 64.7% | 77.8% | 93.9% | 93.7% | 80.9%
21 | Nc1ncnc2c1C(c1ccc(Br)cc1)c1sc3c(F)cccc3c1O2 (stereo not given) | 85.6% | 100% | 101% | 99.8% | 87.4% | 102% | 81.6% | 103% | 94.8% | 96.1%
22 | CSc1oc(C)nc1[P+](c1ccccc1)(c1ccccc1)c1ccccc1 | 30.6% | 6.31% (active) | 60.1% | 83.1% | 34.6% | 57.7% | 60.6% | 36.9% | 55% | 106%
23 | Nc1c(C(=O)Nc2ccncc2)sc2nc3c(cc12)C(O)CCC3 (stereo not given) | 84.1% | 89.3% | 98.7% | 97.2% | 114% | 98% | 103% | 119% | 118% | 105%
24 | O=S(=O)(c1ccccc1)n1cc2c(c1)-c1nc(Nc3ncccn3)sc1CC2 | 74.6% | 71.3% | 65% | 95.8% | -27.9% (active) | 66% | 70.4% | 40.3% | 22.4% | 53%
25 | O=C1/C=C/[C@@H](O)[C@@H]2C[C@@H](O)C[C@H]2/C=C/CCC[C@H](CCc2ccccc2)O1 | 9.67% (active) | 10.7% | 14.4% | 19.8% | 24.9% | 28.2% | 14.7% | -42.1% (active) | 47.8% | 5.65% (active)
26 | C#CCOc1ccc2ncnc(Nc3ccc(NC(=O)C=C)cc3)c2c1 | -23% (active) | -29.4% (active) | 0.598% (active) | 12.2% | 35% | 90.6% | -59% (active) | -22.3% (active) | 14.9% | 67%
